Drawing on PubChem BioAssay (Tox21), this text covers outcome and fluorescence, relative to Rose Bengal for 40 compounds.

The structures appear in SMILES notation. Values without a mark were called inactive. Active and inactive are the calls of the source. The call rests on the fitted dose curve; in most records, active means well fitted curve in the direction sought with a large enough effect in the repeat runs; inconclusive means weak or mixed curves; inactive means flat fitted curve, though single readings scatter.
On the % scale 0 is the no-effect control and ±100 the full control effect.

A short description of the assay: qHTS assay to test for compound auto fluorescence at 590 nm (red) in HepG2 cells (AID 720674). Particulars: HepG2 autofluorescence, red 540/590 nm, 1 h; series mostly up to 91.3 µM. The text has this:
U.S. Tox21 Program National Center for Advancing Translational Sciences [NCATS] NIH Chemical Genomics Center [NCGC] U.S. Environmental Protection Agency [EPA] National Institutes of Environmental Health Sciences [NIEHS] National Toxicology Program [NTP] U.S. Food and Drug Administration [FDA] Tox21 Assay Overview: Compound auto fluorescence often interferes with screening of the compound library against various biological targets and signaling pathways. Some of these compounds may have fluorophoric properties. Such properties may interfere with the assay outputs resulting in false positives and/or negatives. To decrease such complications and ensure the compound activities are relevant in terms of biological response, the Tox21 10K compound library was screened for auto fluorescence. From the fluorophores used as reporter signals in our screening assays, the auto fluorescence equivalencies of compounds against three fluorophores have been evaluated: Triamterene, Fluorescein and Rose Bengal sodium for blue, green and red fluorescence, respectively. The fluorescence intensities were measured using Excitation/Emission wavelengths at 405/460nm, 485/535nm and 540/590nm for blue, green and red labels, respectively. This assay includes the red fluorescence data.
Tox21 Assay Protocol Summary: 2,000 HepG2 cells in 5 uL of culture medium (MEM containing 10% FBS) per well were dispensed into black wall/clear bottom 1536-well plates using a Multidrop Combi Dispenser (ThermoFisher Scientific, Waltham, MA). The assay plates were incubated overnight at 37 C to allow cell attachment to the well bottom, followed by the transfer of 23 nL compound or DMSO vehicle by a pintool work station (Kalypsys , San Diego, CA). After the assay plates were incubated for 1 hr at 37 C and 5% CO2, fluorescence intensities in the assay plates were measured by an Envision (PerkinElmer, Shelton, CT) plate reader using three labels for measuring blue, green and red fluorescence at […] 460, 535 and 590 nm respectively.
With `COCCCCCCCCOCCC[Si](C)(O[Si](C)(C)C)O[Si](C)(C)C`, the compound was called inactive.

`CC(=O)SCc1ccco1`: the result was inactive. As to `CN1CCN(C2=Nc3cc(Cl)ccc3Nc3ccccc32)CC1`, the result was inactive. Regarding `CN(c1nccc(=O)[nH]1)C1CCN(c2nc3ccccc3n2Cc2ccc(F)cc2)CC1`, the outcome was inactive. For `S=C(S)NCCNC(=S)S`, the compound was classed as inactive. As to `CCCCCCCCCCCCC(=O)O`, the compound was called inactive. On the same count and under the same terms, next, `CCc1nn(C2CCCCC2)c2cc(C3(C#N)CCC(C(=O)O)CC3)ccc12` (stereo not given): “inactive”; `C=C(C)C(=O)OCCN(C)C`: “inactive”.

Regarding `O=[N+]([O-])c1cc[n+]([O-])cc1`, the compound was called inactive. Same read-out and setting: next, `NC(N)=NN=C(/C=C/c1ccc([N+](=O)[O-])o1)/C=C/c1ccc([N+](=O)[O-])o1`: “inactive”. Take `CC(C)CCCC(C)CCO` (stereo not given): the call was inactive. Take `CCCCCCCCN(C)C`: the compound was classed as inactive. Turning to `Cc1cccc(Oc2ccccc2)c1`, the call was inactive.

Consider `Cn1sccc1=O`, for which the compound was called inactive. In the case of `COC(=O)CSc1cc(N=c2sc(=O)n3n2CCCC3)c(F)cc1Cl`, the result was inactive.

Consider `CC(C)(C)C1CCCCC1O` (stereo not given), for which the call was inactive. The same measure, in the same setting: next, `Cc1ccc(C(C)c2ccc(C)c(C)c2)cc1C`: “inactive”. Consider `CCCCCOC(=O)c1ccc(O)cc1`, for which the call was inactive. With `Cc1ccc(O)c([C@H](CCN(C(C)C)C(C)C)c2ccccc2)c1`, the outcome was inactive. For `O=C(Nc1ccccc1)OCC(CN1CCCCC1)OC(=O)Nc1ccccc1` (stereo not given), the fluorescence, relative to Rose Bengal was -0.654% [at 18.6 µM]. With `CC(C)c1ccccc1C(C)C`, the compound was called inactive. For the compound `FC(F)(F)C(F)(F)C(F)(F)C(F)(F)C(F)(F)C(F)(F)CCI`, the outcome was inactive.

Turning to `CC(C)(C)c1cc(CCC(=O)OCC(COC(=O)CCc2cc(C(C)(C)C)c(O)c(C(C)(C)C)c2)(COC(=O)CCc2cc(C(C)(C)C)c(O)c(C(C)(C)C)c2)COC(=O)CCc2cc(C(C)(C)C)c(O)c(C(C)(C)C)c2)cc(C(C)(C)C)c1O`, the result was inactive. Consider `Cc1cc(C)c(S(=O)(=O)O)cc1N=Nc1cc(S(=O)(=O)O)c2ccccc2c1O`, for which the result was inactive.

With `CCN(CC)CCNC(C(=O)OCCC(C)C)c1ccccc1` (stereo not given), the call was inactive. On the same count and under the same terms, next, `CN1CCN(C2=Nc3ccccc3Sc3ccc(Cl)cc32)CC1`: “inactive”. Same read-out and setting: next, `CCCC(C)C`: “inactive”. As for `CCCCCCCCCC=O`, the compound was called inactive. The same measure, in the same setting: next, `CC(=O)/C(C)=C/C1C(C)=CCCC1(C)C` (stereo not given): “inactive”. Consider `CC1(C)CCC(C)(C)c2cc(NC(=O)c3ccc(C(=O)O)cc3)ccc21`, for which the compound was classed as inactive. For `CC1CCc2cc(F)cc3c(=O)c(C(=O)O)cn1c23` (stereo not given), the call was inactive. As to `Oc1ccc(C(O)CNCCCCCCNCC(O)c2ccc(O)c(O)c2)cc1O` (stereo not given), the compound was called inactive. On to `Cc1occc1S`, for which the outcome was inactive. Take `CC[C@]12CCCN3CCc4c(n(c5ccccc45)C(=O)C1)[C@@H]32`: the fluorescence, relative to Rose Bengal is -0.674% [at 18.6 µM]. Take `C=CCCCCCC`: the outcome was inactive. Regarding `C=CC(C)(CCC=C(C)C)OC(=O)c1ccccc1` (stereo not given), the compound was called inactive.

As for `Nc1ccc(C(=O)Nc2ccccc2N)cc1`, the compound was classed as inactive.

Regarding `CN(C)C/C=C(/c1ccc(Br)cc1)c1cccnc1`, the compound was called inactive.

Regarding `CC[C@H](C)[C@H](N)C(=O)O`, the compound was classed as inactive. As for `NCCCN(CCO)CCO`, the result was inactive.
